This is part of a sample that, as a whole, favours compounds with a hit. Of some 83,000 tested, about 20% had one in any assay.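 Assay: single dose, 48 h. Readout: percent growth (0 = no net growth; negative = cell death). Active: <10.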 Unmarked numbers belong to inactive results. Active and inactive are the calls of the source.
What follows are compounds tested on UO-31 renal (assay: NCI-60 one-dose screen, 48 h (100 = growth as untreated, 0 = no growth, -100 = all killed)). Details: 10 µM unless noted.

SMILES | growth
O=C1/C(=C\c2ccc[nH]2)c2ccccc2N1c1ccccc1 | 93.2%
CC[C@@H](C)[C@H](NC(=O)Cn1cc(CNC(=O)[C@@H](NC(=O)OCc2ccccc2)C(C)C)nn1)C(=O)O | 95.1%
CN1C(=O)N(C)C2C1NN=c1s/c(=C\c3ccc([N+](=O)[O-])cc3)c(=O)n12 (stereo not drawn) | 63.5%
CNCCNc1nc2ccccc2c2c(=O)c3cccc(C)c3sc12 | 29.6%
CCCCN1CCN(c2ccc3nc(-c4ccc5nc(-c6ccc(C(F)(F)F)cc6)[nH]c5c4)[nH]c3c2)CC1 | -82.8% (active)
CC[C@H](C)[C@@H](C(=O)OC)n1cc(CNC(=O)[C@@H](Cc2ccccc2)NC(=O)OCc2ccccc2)nn1 | 76.7%
COc1ccc(C2=C(c3cccc(OC)c3)C(=O)c3ccc(C)nc3C2=O)cc1 | 25.4%
CC(C)C[C@H](C(=O)N[C@@H](C)C(N)=O)N1CC=CCN(O)S1(=O)=O | 109% [5 µM]
CN1C(=O)N(C)C2Nn3c(s/c(=C\c4ccc(Cl)cc4Cl)c3=O)=NC21 (stereo not drawn) | 62%
COc1ccc(/C=c2\sc3n(c2=O)NC2C(N=3)N(C)C(=O)N2C)cc1 (stereo not drawn) | 77.6%
COC(=O)c1c2c(c(C)[n+]([O-])c1C)C(=O)C=C(NCc1ccccc1)C2=O | -13.6% (active)
N#C/C(=C\c1c(-c2ccccc2)[nH]c2ccccc12)S(=O)(=O)c1ccccc1 | 51.2%
CCN1C(=O)N(CC)C2C1NN=c1s/c(=C3\C(=O)N(CC(C)(C)C)c4ccccc43)c(=O)n12 (stereo not drawn) | 38.9%
CCCCCCCCCCCCCCn1cc(C2=C(c3coc4ccc(OC)cc34)C(=O)NC2=O)c2ccccc21 | 83.5%
O=c1c(-c2nc3ccccc3[nH]2)cc2ccccc2n1Cc1cn(Cc2ccccc2Cl)nn1 | -65.7% (active)
COc1c(B(O)O)cccc1-c1nc2ccc3n[nH]c(F)c3c2c2c1CCCC2 | 41.5%
O=C(CSc1nc2ccccc2c(=O)n1-c1ccccc1)Nc1ccc(C(=O)/C=C/c2ccc(Cl)cc2)cc1 | 82.5%
Cc1cccc2c(=O)c3c(sc12)c(NCCN)nc1ccccc13 | -77.1% (active)
O=c1cc(-c2ccccc2)oc2cc(OCc3cn(Cc4ccc(F)cc4)nn3)cc(OCc3cn(Cc4ccc(F)cc4)nn3)c12 | 3.64% (active)
COc1cc(/C=C2\Oc3cc(OCCCN4CCCC4)ccc3C2=O)cc(OC)c1 | 53.4%

SMILES | growth
Nc1no[n+]([O-])c1-c1nnc2c(n1)-c1ccccc1C2=O | 37%
Cc1nc2ccccc2c(/C=C/c2ccccc2)c1C(=O)/C=C/c1ccc(Cl)cc1 | 11.1%
O=C(CN1C=NC2C(N3CCOCC3)=NC=NC21)c1ccc(Br)cc1 (stereo not drawn) | 78.6%
COc1ccc(/C=C/C(=O)c2c(C)nc3ccccc3c2/C=C/c2ccccc2)cc1O | 53.3%
NC(CCc1nc2ccccc2c(=O)[nH]1)C(=O)O (stereo not drawn) | 86.7%
CN1CCN(Cc2ccc(NC(=O)c3[nH]ncc3Nc3cc(OC4CCCC4)ncn3)cc2)CC1 | 25.8%
COc1ccc(C2=Nn3c(NN)nnc3SC2)cc1 | 84.5%
COc1cc2nc(-c3cnc(N(C)C)nc3)nc(NC3CCN(Cc4ccccc4)CC3)c2cc1OC | -81.2% (active)
CCN1C(=O)N(c2ccccc2)C2NN=c3s/c(=C4\C(=O)N(C(C)C)c5ccccc54)c(=O)n3C21 (stereo not drawn) | 55.6%
CC(C)c1ccc(S(=O)(=O)NC(=O)NC2CCCC2)cc1 | 95.4%
COc1cc2nc(NC3CCC3)nc(NC3CCN(C(C)C)CC3)c2cc1OC | 80.6%
COc1ccc(C2C3=C(COC3=O)N(CCO)c3cc4c(cc32)OCCO4)cc1 (stereo not drawn) | 101%
NC(=O)CSc1nc(-c2ccc(F)cc2)cc(-c2ccco2)n1 | 75.2%
Cc1ccc2nc(NC(=O)CSC(=S)N3CCN(c4ccccc4)CC3)sc2c1 | 88.2%
O=C1N=c2ccccc2=C1c1sc(=Nc2ccccc2)n(Nc2ccccc2)c1O | 81.4%
CN1C(=O)N(C)C2(c3ccccc3)n3c(s/c(=C\c4ccccc4)c3=O)=NNC12c1ccccc1 (stereo not drawn) | 74.9%
Cn1c(/C=C(\C#N)c2ccccc2)nc2c(N3CCOCC3)nc(Cl)nc21 | -100% (active)
O=C(CN1C=NC2C(N3CCOCC3)=NC=NC21)c1cccc2ccccc12 (stereo not drawn) | 71.6%
O=c1c2cccc(F)c2sc2c(N3CCNCC3)nc3ccccc3c12 | 23%

What follows are compounds tested on TK-10 renal in the same assay as above. Details: 10 µM unless noted.

SMILES | growth
O=C1/C(=C\c2ccc[nH]2)c2ccccc2N1c1ccccc1 | 102%
CC[C@@H](C)[C@H](NC(=O)Cn1cc(CNC(=O)[C@@H](NC(=O)OCc2ccccc2)C(C)C)nn1)C(=O)O | 112%
CN1C(=O)N(C)C2C1NN=c1s/c(=C\c3ccc([N+](=O)[O-])cc3)c(=O)n12 (stereo not drawn) | 95.2%
CNCCNc1nc2ccccc2c2c(=O)c3cccc(C)c3sc12 | 41.7%
CCCCN1CCN(c2ccc3nc(-c4ccc5nc(-c6ccc(C(F)(F)F)cc6)[nH]c5c4)[nH]c3c2)CC1 | -71.3% (active)
CC[C@H](C)[C@@H](C(=O)OC)n1cc(CNC(=O)[C@@H](Cc2ccccc2)NC(=O)OCc2ccccc2)nn1 | 101%
COc1ccc(C2=C(c3cccc(OC)c3)C(=O)c3ccc(C)nc3C2=O)cc1 | 93.8%
CC(C)C[C@H](C(=O)N[C@@H](C)C(N)=O)N1CC=CCN(O)S1(=O)=O | 106% [5 µM]
CN1C(=O)N(C)C2Nn3c(s/c(=C\c4ccc(Cl)cc4Cl)c3=O)=NC21 (stereo not drawn) | 117%
COc1ccc(/C=c2\sc3n(c2=O)NC2C(N=3)N(C)C(=O)N2C)cc1 (stereo not drawn) | 112%
COC(=O)c1c2c(c(C)[n+]([O-])c1C)C(=O)C=C(NCc1ccccc1)C2=O | 18.1%
N#C/C(=C\c1c(-c2ccccc2)[nH]c2ccccc12)S(=O)(=O)c1ccccc1 | 69.4%
CCN1C(=O)N(CC)C2C1NN=c1s/c(=C3\C(=O)N(CC(C)(C)C)c4ccccc43)c(=O)n12 (stereo not drawn) | 84.3%
CCCCCCCCCCCCCCn1cc(C2=C(c3coc4ccc(OC)cc34)C(=O)NC2=O)c2ccccc21 | 102%
O=c1c(-c2nc3ccccc3[nH]2)cc2ccccc2n1Cc1cn(Cc2ccccc2Cl)nn1 | 31%
COc1c(B(O)O)cccc1-c1nc2ccc3n[nH]c(F)c3c2c2c1CCCC2 | 35.7%
O=C(CSc1nc2ccccc2c(=O)n1-c1ccccc1)Nc1ccc(C(=O)/C=C/c2ccc(Cl)cc2)cc1 | 110%
Cc1cccc2c(=O)c3c(sc12)c(NCCN)nc1ccccc13 | -73.7% (active)
O=c1cc(-c2ccccc2)oc2cc(OCc3cn(Cc4ccc(F)cc4)nn3)cc(OCc3cn(Cc4ccc(F)cc4)nn3)c12 | 37.1%
COc1cc(/C=C2\Oc3cc(OCCCN4CCCC4)ccc3C2=O)cc(OC)c1 | 101%

SMILES | growth
Nc1no[n+]([O-])c1-c1nnc2c(n1)-c1ccccc1C2=O | 151%
Cc1nc2ccccc2c(/C=C/c2ccccc2)c1C(=O)/C=C/c1ccc(Cl)cc1 | 21.9%
O=C(CN1C=NC2C(N3CCOCC3)=NC=NC21)c1ccc(Br)cc1 (stereo not drawn) | 117%
COc1ccc(/C=C/C(=O)c2c(C)nc3ccccc3c2/C=C/c2ccccc2)cc1O | 125%
NC(CCc1nc2ccccc2c(=O)[nH]1)C(=O)O (stereo not drawn) | 102%
CN1CCN(Cc2ccc(NC(=O)c3[nH]ncc3Nc3cc(OC4CCCC4)ncn3)cc2)CC1 | 88.3%
COc1ccc(C2=Nn3c(NN)nnc3SC2)cc1 | 97.5%
COc1cc2nc(-c3cnc(N(C)C)nc3)nc(NC3CCN(Cc4ccccc4)CC3)c2cc1OC | -98.6% (active)
CCN1C(=O)N(c2ccccc2)C2NN=c3s/c(=C4\C(=O)N(C(C)C)c5ccccc54)c(=O)n3C21 (stereo not drawn) | 74.9%
CC(C)c1ccc(S(=O)(=O)NC(=O)NC2CCCC2)cc1 | 101%
COc1cc2nc(NC3CCC3)nc(NC3CCN(C(C)C)CC3)c2cc1OC | 46.8%
COc1ccc(C2C3=C(COC3=O)N(CCO)c3cc4c(cc32)OCCO4)cc1 (stereo not drawn) | 91.6%
NC(=O)CSc1nc(-c2ccc(F)cc2)cc(-c2ccco2)n1 | 129%
Cc1ccc2nc(NC(=O)CSC(=S)N3CCN(c4ccccc4)CC3)sc2c1 | 108%
O=C1N=c2ccccc2=C1c1sc(=Nc2ccccc2)n(Nc2ccccc2)c1O | 138%
CN1C(=O)N(C)C2(c3ccccc3)n3c(s/c(=C\c4ccccc4)c3=O)=NNC12c1ccccc1 (stereo not drawn) | 116%
Cn1c(/C=C(\C#N)c2ccccc2)nc2c(N3CCOCC3)nc(Cl)nc21 | -63.6% (active)
O=C(CN1C=NC2C(N3CCOCC3)=NC=NC21)c1cccc2ccccc12 (stereo not drawn) | 130%
O=c1c2cccc(F)c2sc2c(N3CCNCC3)nc3ccccc3c12 | 53%

From PubChem BioAssay (NCI)
